# Data: PubChem BioAssay (EPA / NIEHS)
# Records with an inconclusive call do not appear. Active and inactive are the calls of the source. The calls were made as follows: active = hit-call score of the fitted dose curve at least 0.9, where 1 is the maximum; inconclusive = response in the unintended direction; inactive = score below 0.9.
# How the values were obtained:
# [1] = biological target: human Ephrin type-A Receptor 1 (EphA1), EPHA1 (gene 2041) (UniProt P21709); assay: NVS_ENZ_hEphA1: NovaScreen (NVS) Enzymatic Assay for human Ephrin type-A Receptor 1 (EphA1) (AID 2283158);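 also: activity is signal loss versus DMSO meaning EphA1 kinase inhibition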
# human Ephrin type-A Receptor 1 (EphA1), EPHA1 (gene 2041), sequence (P21709 whole entry, looked up): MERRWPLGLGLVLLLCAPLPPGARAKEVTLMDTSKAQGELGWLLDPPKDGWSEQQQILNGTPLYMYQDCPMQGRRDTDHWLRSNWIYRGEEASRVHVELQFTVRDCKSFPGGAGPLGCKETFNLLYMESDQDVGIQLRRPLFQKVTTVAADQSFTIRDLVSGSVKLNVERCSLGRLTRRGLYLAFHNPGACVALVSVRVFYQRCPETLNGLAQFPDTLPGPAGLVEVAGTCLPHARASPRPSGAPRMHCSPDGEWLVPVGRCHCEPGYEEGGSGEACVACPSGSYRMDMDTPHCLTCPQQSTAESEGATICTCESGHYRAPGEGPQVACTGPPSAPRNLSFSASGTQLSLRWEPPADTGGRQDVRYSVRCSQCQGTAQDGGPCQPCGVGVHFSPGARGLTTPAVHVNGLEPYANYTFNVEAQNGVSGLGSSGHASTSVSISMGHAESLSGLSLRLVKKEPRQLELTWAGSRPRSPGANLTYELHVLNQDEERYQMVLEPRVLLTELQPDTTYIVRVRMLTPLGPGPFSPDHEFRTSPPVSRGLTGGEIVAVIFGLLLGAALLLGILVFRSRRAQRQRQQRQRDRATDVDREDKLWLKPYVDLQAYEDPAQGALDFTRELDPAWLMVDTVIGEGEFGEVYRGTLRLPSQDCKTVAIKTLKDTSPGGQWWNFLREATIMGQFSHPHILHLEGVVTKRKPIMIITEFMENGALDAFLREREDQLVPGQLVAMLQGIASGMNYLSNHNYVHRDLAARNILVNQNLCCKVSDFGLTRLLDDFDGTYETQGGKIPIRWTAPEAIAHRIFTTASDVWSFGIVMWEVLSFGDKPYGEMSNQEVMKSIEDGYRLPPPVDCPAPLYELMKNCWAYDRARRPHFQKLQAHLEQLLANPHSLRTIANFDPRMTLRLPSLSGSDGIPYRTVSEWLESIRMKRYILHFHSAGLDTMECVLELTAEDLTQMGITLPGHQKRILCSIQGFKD
# In short: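 Cell-free kinase activity with recombinant protein, 1 hour after dosing; product separated by electrophoretic mobility shift, fluorescence read. Primary screen at 25 uM in duplicate; hits run as concentration-response up to 50 uM, relative to DMSO.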
# [2] = biological target: human Janus Kinase 2 (Jak2), JAK2 (gene 3717) (UniProt O60674); assay: NVS_ENZ_hJak2: NovaScreen (NVS) Enzymatic Assay for human Janus Kinase 2 (Jak2) (AID 2283169)
# human Janus Kinase 2 (Jak2), JAK2 (gene 3717), sequence (O60674 whole entry, looked up): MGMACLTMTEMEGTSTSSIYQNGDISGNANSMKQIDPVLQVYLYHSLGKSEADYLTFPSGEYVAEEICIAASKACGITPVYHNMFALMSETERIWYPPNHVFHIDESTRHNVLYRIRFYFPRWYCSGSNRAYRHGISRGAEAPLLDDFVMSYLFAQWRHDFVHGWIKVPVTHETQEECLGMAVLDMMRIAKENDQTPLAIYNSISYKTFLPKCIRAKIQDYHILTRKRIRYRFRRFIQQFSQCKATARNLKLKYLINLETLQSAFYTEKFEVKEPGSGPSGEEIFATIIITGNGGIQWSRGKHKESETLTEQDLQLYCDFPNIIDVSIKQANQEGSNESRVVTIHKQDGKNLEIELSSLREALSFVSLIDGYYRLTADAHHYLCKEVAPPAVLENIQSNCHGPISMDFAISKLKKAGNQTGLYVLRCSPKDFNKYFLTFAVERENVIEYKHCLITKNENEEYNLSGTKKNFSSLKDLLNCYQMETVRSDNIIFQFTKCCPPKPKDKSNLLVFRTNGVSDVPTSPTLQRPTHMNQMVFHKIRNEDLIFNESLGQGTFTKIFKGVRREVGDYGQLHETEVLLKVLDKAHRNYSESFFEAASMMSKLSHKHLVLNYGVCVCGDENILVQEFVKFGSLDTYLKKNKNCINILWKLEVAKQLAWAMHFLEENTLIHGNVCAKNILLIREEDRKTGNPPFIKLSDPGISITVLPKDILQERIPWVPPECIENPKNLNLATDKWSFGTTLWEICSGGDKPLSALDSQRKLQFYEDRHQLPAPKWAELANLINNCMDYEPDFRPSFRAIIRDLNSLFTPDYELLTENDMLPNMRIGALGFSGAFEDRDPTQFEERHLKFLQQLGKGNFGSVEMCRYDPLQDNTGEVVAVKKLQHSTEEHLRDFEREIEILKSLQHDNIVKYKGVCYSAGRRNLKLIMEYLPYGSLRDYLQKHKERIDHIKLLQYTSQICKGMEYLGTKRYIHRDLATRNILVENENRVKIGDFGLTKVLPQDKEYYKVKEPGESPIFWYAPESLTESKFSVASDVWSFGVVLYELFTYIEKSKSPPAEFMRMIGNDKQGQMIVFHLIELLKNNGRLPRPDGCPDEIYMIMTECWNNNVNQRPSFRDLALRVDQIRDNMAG
# In short: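 Single-point duplicate screen at 25 uM, with hits run in concentration series to a 50 uM top dose. Substrate-product separation by mobility shift with fluorescence detection, 1 h post-dosing; DMSO baseline.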
# [3] = biological target: human c-Jun N-terminal Kinases (JNK2), MAPK9 (gene 5601) (UniProt P45984); assay: NVS_ENZ_hJNK2: NovaScreen (NVS) Enzymatic Assay for human c-Jun N-terminal Kinases (JNK2) (AID 2283171)
# In short: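 Chemicals first tested in duplicate at 25 uM, then in singleton concentration series up to 50 uM, against extracted JNK2 enzyme. Activity loss read by fluorescence with mobility-shift separation 1 h post-dose; DMSO baseline.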
# [4] = biological target: human MAP Kinase-Activated Protein Kinase 2 (MAPKAPK2), MAPKAPK2 (gene 9261) (UniProt P49137); assay: NVS_ENZ_hMAPKAPK2: NovaScreen (NVS) Enzymatic Assay for human MAP Kinase-Activated Protein Kinase 2 (MAPKAPK2) (AID 2283178)
# In short: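 Chemicals screened in duplicate at 25 uM, then to 50 uM top concentration in concentration-response, against recombinant human MAPKAPK2; substrate conversion read 1 hr post-dosing by fluorescence after electrophoretic mobility-shift separation, loss-of-signal relative to DMSO.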
# [5] = biological target: Collagenase 3 (Homo sapiens) (UniProt P45452); assay: NVS_ENZ_hMMP13: NovaScreen (NVS) Enzymatic Assay for human Matrix Metalloproteinase-13 (MMP13) (AID 2283182)
# In short: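 Recombinant MMP13 cleaving fluorescent substrate, cell-free, measured 1 h after dosing. Primary duplicate screen at 25 uM; actives tested in concentration-response up to 50 uM; loss of signal relative to DMSO.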
# [6] = biological target: human Matrix Metalloproteinase-2 (MMP2), MMP2 (gene 4313) (UniProt P08253); assay: NVS_ENZ_hMMP2: NovaScreen (NVS) Enzymatic Assay for human Matrix Metalloproteinase-2 (MMP2) (AID 2283184)
# human Matrix Metalloproteinase-2 (MMP2), MMP2 (gene 4313), sequence (P08253 whole entry, looked up): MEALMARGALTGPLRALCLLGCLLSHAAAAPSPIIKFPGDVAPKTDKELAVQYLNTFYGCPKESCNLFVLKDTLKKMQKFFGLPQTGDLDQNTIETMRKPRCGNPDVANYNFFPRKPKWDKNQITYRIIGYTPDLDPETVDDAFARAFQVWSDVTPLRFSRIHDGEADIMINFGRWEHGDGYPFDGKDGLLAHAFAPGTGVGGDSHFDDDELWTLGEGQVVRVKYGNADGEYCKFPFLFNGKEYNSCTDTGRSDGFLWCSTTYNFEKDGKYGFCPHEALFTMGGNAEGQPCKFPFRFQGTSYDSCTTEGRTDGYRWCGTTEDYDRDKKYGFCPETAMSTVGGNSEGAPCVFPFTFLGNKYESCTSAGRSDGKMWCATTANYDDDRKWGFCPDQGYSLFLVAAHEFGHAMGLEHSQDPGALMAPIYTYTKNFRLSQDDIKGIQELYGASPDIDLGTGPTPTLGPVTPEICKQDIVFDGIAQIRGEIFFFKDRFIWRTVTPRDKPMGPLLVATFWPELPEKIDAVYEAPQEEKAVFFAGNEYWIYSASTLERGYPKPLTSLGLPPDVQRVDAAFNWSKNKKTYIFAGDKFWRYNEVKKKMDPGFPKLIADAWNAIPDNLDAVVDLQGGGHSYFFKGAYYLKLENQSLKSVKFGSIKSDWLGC
# In short: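 Compounds first screened in duplicate at a single 25 uM, with actives followed up in concentration series. Recombinant human MMP2 cleaves a fluorogenic substrate; fluorescence taken at 1 h, inhibition fitted relative to DMSO.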
# [7] = biological target: cAMP-dependent protein kinase catalytic subunit alpha (Homo sapiens) (UniProt P17612); assay: NVS_ENZ_hPKA: NovaScreen (NVS) Enzymatic Assay for human Protein Kinase A (PKA) (AID 2283192)
# In short: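 Cell-free kinase activity read by fluorescence after mobility-shift separation of substrate and product, 1 h post-dosing. Single-concentration duplicate screen (25 uM) preceded singleton concentration series (top 50 uM); loss of signal versus DMSO.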
# [8] = biological target: human Phosphodiesterase 5 (PDE5), PDE5A (gene 8654) (UniProt O76074); assay: NVS_ENZ_hPDE5: NovaScreen (NVS) Enzymatic Assay for human Phosphodiesterase 5 (PDE5) (AID 2283194)
# In short: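 Screening began in duplicate at 25 uM, with actives taken into concentration-response. Enzyme activity of recombinant PDE5 toward its substrate was measured at 1 h by fluorescence mobility-shift detection, relative to DMSO controls.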
# [9] = biological target: human Phosphodiesterase 10 (PDE10), PDE10A (gene 10846) (UniProt Q9Y233); assay: NVS_ENZ_hPDE10: NovaScreen (NVS) Enzymatic Assay for human Phosphodiesterase 10 (PDE10) (AID 2283195)
# In short: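 Readout is fluorescence intensity following electrophoretic mobility-shift separation, 1 h after dosing of isolated PDE10A protein. Hits meeting a preset threshold at 25 uM went to concentration series (max 50 uM), analysed relative to DMSO.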
# [10] = biological target: human Phosphoinositide 3-kinase alpha (PI3Ka), PIK3CA (gene 5290) (UniProt P42336); assay: NVS_ENZ_hPI3Ka: NovaScreen (NVS) Enzymatic Assay for human Phosphoinositide 3-kinase alpha (PI3Ka) (AID 2283196)
# human Phosphoinositide 3-kinase alpha (PI3Ka), PIK3CA (gene 5290), sequence (P42336 whole entry, looked up): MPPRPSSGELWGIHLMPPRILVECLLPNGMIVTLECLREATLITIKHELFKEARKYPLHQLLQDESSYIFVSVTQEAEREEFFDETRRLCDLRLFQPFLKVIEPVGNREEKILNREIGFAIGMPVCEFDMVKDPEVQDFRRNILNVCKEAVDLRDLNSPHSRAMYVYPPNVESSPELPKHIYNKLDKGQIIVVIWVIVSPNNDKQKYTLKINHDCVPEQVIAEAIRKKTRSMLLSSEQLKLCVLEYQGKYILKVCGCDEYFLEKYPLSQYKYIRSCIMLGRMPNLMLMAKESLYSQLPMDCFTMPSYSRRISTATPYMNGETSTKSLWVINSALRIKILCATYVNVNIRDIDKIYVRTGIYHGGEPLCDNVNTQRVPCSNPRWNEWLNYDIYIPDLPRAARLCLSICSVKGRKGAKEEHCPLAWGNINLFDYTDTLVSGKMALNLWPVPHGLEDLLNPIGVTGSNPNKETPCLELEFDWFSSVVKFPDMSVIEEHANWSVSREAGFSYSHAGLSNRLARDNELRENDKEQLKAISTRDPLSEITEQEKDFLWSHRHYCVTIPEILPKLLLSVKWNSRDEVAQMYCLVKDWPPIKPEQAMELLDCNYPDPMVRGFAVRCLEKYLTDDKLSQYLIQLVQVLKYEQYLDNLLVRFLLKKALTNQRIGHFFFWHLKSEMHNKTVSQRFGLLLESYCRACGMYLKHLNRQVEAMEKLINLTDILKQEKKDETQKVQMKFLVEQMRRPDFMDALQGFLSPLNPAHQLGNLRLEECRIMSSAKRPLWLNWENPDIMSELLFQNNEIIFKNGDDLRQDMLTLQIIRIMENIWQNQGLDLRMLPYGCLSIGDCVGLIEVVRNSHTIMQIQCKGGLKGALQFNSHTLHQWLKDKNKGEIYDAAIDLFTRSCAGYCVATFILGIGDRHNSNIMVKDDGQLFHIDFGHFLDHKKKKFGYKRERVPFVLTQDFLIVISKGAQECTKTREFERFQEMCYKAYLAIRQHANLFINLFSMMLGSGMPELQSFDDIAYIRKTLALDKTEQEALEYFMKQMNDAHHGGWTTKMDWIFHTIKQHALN
# In short: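 Chemicals were first screened at 25 uM in duplicate, then hits were run as concentration series up to 50 uM. Enzyme activity was measured by fluorescence after mobility-shift separation, with loss of signal relative to DMSO taken as activity.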
# [11] = biological target: human Esterase Plasma (ES), BCHE (gene 590) (UniProt P06276); assay: NVS_ENZ_hES: NovaScreen (NVS) Enzymatic Assay for human Esterase Plasma (ES) (AID 2283157)
# human Esterase Plasma (ES), BCHE (gene 590), sequence (P06276 whole entry, looked up): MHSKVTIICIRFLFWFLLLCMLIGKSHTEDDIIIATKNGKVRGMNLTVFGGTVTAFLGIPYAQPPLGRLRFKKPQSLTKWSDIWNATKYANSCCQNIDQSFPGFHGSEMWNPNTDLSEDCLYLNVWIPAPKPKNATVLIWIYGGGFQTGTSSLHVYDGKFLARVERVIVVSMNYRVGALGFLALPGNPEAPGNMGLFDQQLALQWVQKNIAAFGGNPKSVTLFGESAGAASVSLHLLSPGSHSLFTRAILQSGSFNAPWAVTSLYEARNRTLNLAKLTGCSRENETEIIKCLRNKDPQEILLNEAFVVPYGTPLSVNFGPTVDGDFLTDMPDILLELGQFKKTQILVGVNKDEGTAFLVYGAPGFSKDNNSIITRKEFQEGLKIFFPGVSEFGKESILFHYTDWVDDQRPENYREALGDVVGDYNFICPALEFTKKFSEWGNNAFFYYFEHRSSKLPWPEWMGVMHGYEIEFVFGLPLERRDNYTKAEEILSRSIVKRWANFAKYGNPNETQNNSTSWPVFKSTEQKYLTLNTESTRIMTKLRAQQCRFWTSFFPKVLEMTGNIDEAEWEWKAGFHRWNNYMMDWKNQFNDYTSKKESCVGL
# In short: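 Screening ran at 25 uM in duplicate, followed by singleton concentration series reaching 50 uM for actives. Human plasma protein, colorimetric detection, 0.25 h exposure, DMSO negative control.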
# [12] = biological target: Histone deacetylase 3 (Homo sapiens) (UniProt O15379); assay: NVS_ENZ_hHDAC3: NovaScreen (NVS) Enzymatic Assay for human Histone Deacetylase 3 (HDAC3) (AID 2283163)
# Histone deacetylase 3 (Homo sapiens), sequence (O15379 whole entry, looked up): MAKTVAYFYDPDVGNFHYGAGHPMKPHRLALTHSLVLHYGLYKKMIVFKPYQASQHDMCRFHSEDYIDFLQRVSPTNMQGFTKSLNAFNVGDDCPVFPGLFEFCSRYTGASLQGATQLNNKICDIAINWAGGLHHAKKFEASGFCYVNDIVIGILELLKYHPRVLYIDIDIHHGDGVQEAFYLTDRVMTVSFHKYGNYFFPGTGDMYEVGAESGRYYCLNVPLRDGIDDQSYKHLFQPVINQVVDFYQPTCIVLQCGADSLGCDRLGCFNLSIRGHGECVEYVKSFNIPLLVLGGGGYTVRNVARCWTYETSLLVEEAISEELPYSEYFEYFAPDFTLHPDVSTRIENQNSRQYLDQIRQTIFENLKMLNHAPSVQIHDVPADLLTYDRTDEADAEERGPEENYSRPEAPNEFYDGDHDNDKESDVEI
# In short: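 Cell-free enzyme format: loss of fluorescent product after mobility-shift separation, 1 h incubation, recombinant human HDAC3. Single 25 uM duplicate screen first, then concentration series to a 50 uM top for hits; DMSO as baseline.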
# [13] = biological target: human Mitogen- and Stress-activated Protein Kinase-1 (Msk1), RPS6KA5 (gene 9252) (UniProt O75582); assay: NVS_ENZ_hMsk1: NovaScreen (NVS) Enzymatic Assay for human Mitogen- and Stress-activated Protein Kinase-1 (Msk1) (AID 2283187)
# In short: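 Chemicals first run in duplicate at 25 uM, with actives followed up in singleton concentration series to 50 uM maximum. Enzyme activity came from substrate/product mobility-shift separation with fluorescence detection after 1 h incubation of the recombinant protein.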
# [14] = biological target: human Elastase, ELANE (gene 1991) (UniProt P08246); assay: NVS_ENZ_hElastase: NovaScreen (NVS) Enzymatic Assay for human Elastase (AID 2283153)
# In short: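 Concentration-response to 50 uM max, run singly for chemicals passing a threshold (e.g., 30% inhibition) in a duplicate 25 uM single-point screen. Neutrophil-derived human elastase, absorbance read-out of enzyme activity at 1.5 h; DMSO baseline.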
# [15] = biological target: Mitogen-activated protein kinase 3 (Homo sapiens) (UniProt P27361); assay: NVS_ENZ_hMAPK3: NovaScreen (NVS) Enzymatic Assay for human Mitogen-Activated Protein Kinase 3 (MAPK 3) (AID 2283177)
# In short: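 Chemicals were first tested in duplicate at 25 uM, with hits re-run as concentration series (max 50 uM). Recombinant enzyme activity, measured 1 h post-dose in a cell-free format, was read by fluorescence/mobility shift relative to DMSO.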
# [16] = biological target: human Matrix Metalloproteinase-3 (MMP3), MMP3 (gene 4314) (UniProt P08254); assay: NVS_ENZ_hMMP3: NovaScreen (NVS) Enzymatic Assay for human Matrix Metalloproteinase-3 (MMP3) (AID 2283185)
# In short: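 Fluorescent substrate turnover by recombinant MMP3 read after 1 h, signal loss scored against DMSO. Compounds first run in duplicate at 25 uM single dose, then actives confirmed by concentration series.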
# [17] = biological target: human FYN Proto-Oncogene, Src family Tyrosine Kinase (Fyn), FYN (gene 2534) (UniProt P06241); assay: NVS_ENZ_hFyn: NovaScreen (NVS) Enzymatic Assay for human FYN Proto-Oncogene, Src family Tyrosine Kinase (Fyn) (AID 2283161)
# In short: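 Cell-free kinase activity read by fluorescence after mobility-shift separation of substrate and product, 1 h post-dose. Initial single concentration 25 uM in duplicate, then concentration-response follow-up; DMSO baseline.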
# [18] = biological target: human LYN Proto-Oncogene, Src family Tyrosine Kinase (LynA), LYN (gene 4067) (UniProt P07948); assay: NVS_ENZ_hLynA: NovaScreen (NVS) Enzymatic Assay for human LYN Proto-Oncogene, Src family Tyrosine Kinase (LynA) (AID 2283173)
# In short: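 Recombinant kinase with fluorescent substrate; product separated from substrate by electrophoretic mobility shift and read 1 h after dosing. Duplicate screen at 25 uM, then concentration-response up to 50 uM; activity scored as signal loss against DMSO.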
# [19] = biological target: human Matrix Metalloproteinase-7 (MMP7), MMP7 (gene 4316) (UniProt P09237); assay: NVS_ENZ_hMMP7: NovaScreen (NVS) Enzymatic Assay for human Matrix Metalloproteinase-7 (MMP7) (AID 2283183)
# In short: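 Compounds first tested at 25 uM in duplicate, then at up to 50 uM in concentration series if active. Protease activity measured by fluorescence intensity 1 h after dosing, with fitting relative to DMSO.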
structure (smiles),measurement,setting,value
O=C(O)c1cc(N=Nc2ccc(S(=O)(=O)Nc3ccccn3)cc2)ccc1O,outcome,[1],inactive
same,outcome,[2],inactive
same,outcome,[3],inactive
same,outcome,[4],inactive
same,AC50,[5],19.5 µM (active)
same,outcome,[6],inactive
same,outcome,[7],inactive
same,outcome,[8],inactive
same,AC50,[9],5.28 µM (active)
same,outcome,[10],inactive
COc1ccc(/C=C/S(=O)(=O)NC(=O)c2ccc(C)cc2Cl)cc1,outcome,[1],inactive
O=C(O)CC(O)C(=O)O (centres undefined),outcome,[11],inactive
same,outcome,[12],inactive
same,outcome,[2],inactive
same,outcome,[13],inactive
same,outcome,[9],inactive
COc1cccc(-c2ccc(/C=C\CN3CCCCCC3)cc2Cl)c1,AC50,[11],1.78 µM (active)
same,AC50,[9],22.6 µM (active)
CCCCC(CC)COC(=O)CCCCCCCCC(=O)OCC(CC)CCCC (centres undefined),AC50,[14],23.4 µM (active)
same,outcome,[15],inactive
CCn1nc(Cc2ccccc2)cc1C1CCN(C[C@H]2C[C@H](N(C)[C@@H](C(=O)O)C(C)C)C[C@@H]2c2cccc(F)c2)CC1,AC50,[11],13 µM (active)
O=C(OC[C@H]1O[C@@H](OC(=O)c2cc(O)c(O)c(OC(=O)c3cc(O)c(O)c(O)c3)c2)[C@H](OC(=O)c2cc(O)c(O)c(OC(=O)c3cc(O)c(O)c(O)c3)c2)[C@@H](OC(=O)c2cc(O)c(O)c(OC(=O)c3cc(O)c(O)c(O)c3)c2)[C@@H]1OC(=O)c1cc(O)c(O)c(OC(=O)c2cc(O)c(O)c(O)c2)c1)c1cc(O)c(O)c(OC(=O)c2cc(O)c(O)c(O)c2)c1,AC50,[14],0.0537 µM (active)
same,AC50,[16],0.437 µM (active)
COC(=O)c1c(Cl)c(Cl)c(C(=O)OC)c(Cl)c1Cl,outcome,[11],inactive
same,outcome,[5],inactive
CCN(C(=O)c1cc(C)cc(OC[C@H](C)Nc2ccncc2)c1)C(C)C,AC50,[11],11.8 µM (active)
CCc1cc(SCc2sc(-c3ccc(C(F)(F)F)cc3)nc2CN2CCN(c3ccc(OC)cc3)CC2)ccc1OCC(=O)O,AC50,[14],2.7 µM (active)
same,AC50,[5],5.85 µM (active)
same,AC50,[6],19.8 µM (active)
same,outcome,[16],inactive
Cc1ccc(N)cc1O,outcome,[1],inactive
same,outcome,[17],inactive
same,outcome,[12],inactive
same,outcome,[3],inactive
same,outcome,[18],inactive
same,AC50,[15],20.1 µM (active)
same,outcome,[13],inactive
same,outcome,[7],inactive
same,outcome,[8],inactive
same,outcome,[10],inactive
CCC(C)(C)C(=O)O[C@H]1C[C@@H](C)C=C2C=C[C@H](C)[C@H](CC[C@@H]3C[C@@H](O)CC(=O)O3)[C@H]21,outcome,[14],inactive
same,outcome,[11],inactive
COCCOc1cc2cc(C(=O)NC3CCN(C(C)C)CC3)n(CC(=O)Nc3ccc(Cl)cn3)c2cn1,AC50,[11],23.3 µM (active)
same,outcome,[12],inactive
Nc1ccc(Nc2ccccc2)cc1,AC50,[11],29.8 µM (active)
same,outcome,[4],inactive
same,AC50,[5],5.61 µM (active)
CCOc1cccc(-n2cc(C(=O)N3CCN(c4cc(C(=O)O)c5ccccc5c4)CC3)nc2-c2ccc(C)cc2)c1,AC50,[14],6.63 µM (active)
CCCN(C1CCN(C(=O)C2CCNCC2)CC1)[C@@H]1CCc2ccc(OC)cc2C1,outcome,[11],inactive
Cc1[nH]cnc1C[C@H]1CCc2c(C)c3ccccc3n2C1=O,AC50,[11],14.4 µM (active)
same,AC50,[16],29.9 µM (active)
CN(C)c1ccc(N=NS(=O)(=O)O)cc1,outcome,[1],inactive
same,outcome,[7],inactive
same,outcome,[8],inactive
Oc1ccc2c(c1)-c1ccccc1C2,AC50,[14],23 µM (active)
same,outcome,[11],inactive
CC(C)CCO,outcome,[1],inactive
same,outcome,[19],inactive
same,outcome,[16],inactive
CCCCC(CC)COC(=O)c1ccc(C(=O)OCC(CC)CCCC)cc1 (centres undefined),outcome,[14],inactive
same,outcome,[5],inactive
same,outcome,[6],inactive
COc1ccc2sc(C(=O)Nc3nnn[nH]3)c(OC(C)C)c2c1,outcome,[14],inactive
same,outcome,[1],inactive
same,AC50,[2],8.74 µM (active)
same,AC50,[16],46.7 µM (active)
same,AC50,[7],13.2 µM (active)
same,AC50,[8],0.476 µM (active)
same,AC50,[10],0.192 µM (active)
